ChEMBL document CHEMBL3988442, “University of Dundee, Small-Polar-MMV Screening Library” (2021)
The whole screen tested about 48,000 compounds, of which about 13,000 (27%) showed an effect of 50% or more. Some of the results follow.

test system: Wolbachia pipientis; experiment: Anti-Wolbachia Cell-Based Screen; format: functional; parameters: scale not given: in the data most compounds retested in dose-response had high values; settings: 5 µM

Row | Compound | Percent Effect [%]
1 | C/C=C(\C)CN1CCCn2nc(CNC(=O)C3CCC3)cc2C1 | 8.995
2 | CCn1c(CN(C)C)nnc1C1CCN(Cc2ccc(Cl)cc2)CC1 | -12.39
3 | COc1cccc(-c2noc(-c3ccc(NCC(C)O)nc3)n2)c1OC (configuration not stated) | -13.68
4 | Cc1noc(C)c1CN(C)C(=O)COc1cccc(C#N)c1 | -12.54
5 | O=C(O)C(F)(F)F.O=C(O)C(F)(F)F.O=C(c1ccccn1)N1Cc2nccn2CC(CN2CCOCC2)C1 (configuration not stated) | -3.585
6 | CC[C@@H]1N(Cc2ccco2)CCC[C@]12CCC(=O)N2C.O=C(O)C(F)(F)F | 98.83
7 | COc1cc(C(=O)Nc2c(C)noc2C)ccc1C | 5.924
8 | CCc1nnc(C(C)N2CCN(CCC(=O)NC3CC3)CC2)o1 (configuration not stated) | 108.9
9 | COc1c(CNC2CCc3c(F)cccc32)c(C)nn1C.Cl (configuration not stated) | 125.6
10 | O=C(CCc1ccc(Cl)s1)N1CCC(N2CCNC2=O)CC1 | 39.9
11 | CC1(c2ccccc2)CCC(=O)N(CCN2CCOCC2)C1 (configuration not stated) | 8.315
12 | CNC(=O)Cc1noc(Cc2ccc3c(c2)CCCC3)n1 | 11.56
13 | Cc1cc(C[S+]([O-])CC(=O)NCc2cccc(Cl)c2)no1 (configuration not stated) | 98
14 | CCn1c(CC2CCN(C(=O)C3CNCCO3)CC2)nn(C)c1=O (configuration not stated) | -6.283
15 | CNC(=O)NC(=O)C(C)N1CCN(C2CCCC2)CC1 (configuration not stated) | -18
16 | O=C(O)C(F)(F)F.O=C(O)C(F)(F)F.O=C(c1ccco1)N1CC[C@@H](N2CCOCC2)[C@@H]1Cc1ccncc1 | 0.4302
17 | CS(=O)(=O)N1C[C@@H]2CC[C@H](C1)N(C(=O)CCc1ccsc1)C2 | 10.69
18 | O=C(CN1CCCC1Cn1cncn1)NCCOc1ccccc1 (configuration not stated) | 108.3
19 | CCC(C)NC(=O)CS(=O)(=O)Cc1nc(-c2cccs2)no1 (configuration not stated) | 8.727
20 | Cc1cccc2c(=O)c(C(=O)N3CCCC4(CN(C)C(=O)O4)C3)c[nH]c12 (configuration not stated) | 3.697
21 | COCCN(Cc1sccc1C)C(=O)C1CCCN(C(N)=O)C1 (configuration not stated) | 10.64
22 | Cc1ccccc1-c1cncc(C2CCN(CC(=O)N(C)C)CC2)n1 | 124.8
23 | Cn1cncc1-c1nnc([C@H]2CCN(C3CCOCC3)C2)o1 | -2.913
24 | COc1ccc(CN2C[C@@H](CN(C)C)[C@@H](CO)C2)c(Cl)c1OC | -2.231

Row | Compound | Percent Effect [%]
25 | Cc1nn(C)cc1-c1ccnc(N(C)Cc2noc(C(C)C)n2)n1 | 1.029
26 | c1cnn(Cc2nnc(C3CCN(C4CCOCC4)CC3)n2C2CC2)c1 | -3.51
27 | Cn1cc(C2CCCN2C(=O)c2ccc(Br)o2)cn1 (configuration not stated) | -1.087
28 | Cc1n[nH]c(C)c1CCCN(C)Cc1c[nH]nc1-c1ccc(F)cc1 | -0.8434
29 | Cc1ccc(=O)n(CC2(O)CCN(Cc3cnn(C)c3)CC2)n1 | 99.25
30 | CCCS(=O)(=O)N1CCC2(CC1)CCn1c(-c3cnn(C)c3)cnc12.O=C(O)C(F)(F)F | -1.785
31 | Cn1nc(CNC(=O)CC#N)c2c1CN(C(N)=O)CC2 | 9.409
32 | O=C(CN1CCN(c2ncccn2)[C@@H]2CS(=O)(=O)C[C@@H]21)N1CCCCC1 | -9.163
33 | COc1ccc(-c2cc(C3CCN(C(C)=O)CC3)ccn2)cc1 | 135.1
34 | CC(=O)N1C[C@@H]2CC[C@H](C1)N(Cc1ccc(Cn3cccn3)cc1)C2 | 6.393
35 | O=C(OCCNc1ncccn1)c1ccc(Cl)s1 | -0.7929
36 | COCCc1noc(CNCC2CCCN2c2cccnn2)n1 (configuration not stated) | 10.85
37 | O=C(c1ccncc1)N1CCc2onc(CN3CCCC3)c2C1 | -9.45
38 | CCN1CCN(C(=O)NCc2cc[nH]n2)CC1 | 108.7
39 | Cc1ncc(CNC2CC(=O)N(CCc3cccc(Cl)c3)C2)n1C (configuration not stated) | 82.2
40 | CCOc1cccc(C2CC(=O)NCc3nc(N4CCCC4)sc32)c1 (configuration not stated) | -6.785
41 | O[C@@]1(CN2CCN(Cc3ccncc3)CC2)CCCN2CCCC[C@@H]21 | 17.3
42 | CCC1CCCCN1C(=O)c1ccnc(N(C)C)c1 (configuration not stated) | 113.6
43 | CN(Cc1cn2c(n1)CN(Cc1nccs1)CC2)Cc1ccco1.O=C(O)C(F)(F)F.O=C(O)C(F)(F)F | -16.64
44 | Cc1ccc2c(ccn2CCC(=O)N2CCC(C(N)=O)CC2)c1 | 23.62
45 | CSCCC(=O)N1CCCN(Cc2cnn(C(C)C)c2)CC1 | 82.47
46 | O=S(=O)(c1cccs1)N1CCCCC1c1ccn[nH]1 (configuration not stated) | 120.2
47 | Cc1ccc(CNC(=O)NCCCn2nc3ccccn3c2=O)s1 | 0.9307
48 | c1cc2c(cc1C1CCCN1Cc1nnnn1C1CC1)OCCO2 (configuration not stated) | -7.859

Row | Compound | Percent Effect [%]
49 | c1cnc2c(C3CCN(Cc4ccsc4)CC3)n[nH]c2n1 | -13.91
50 | CC1=NOC(C(=O)N(C)CCCn2nc(C)cc2C)C1 (configuration not stated) | 25.07
51 | CCC1CN(Cc2nnc(C(C)C)o2)CCC(=O)N1Cc1ccccc1 (configuration not stated) | -5.543
52 | N#Cc1ccccc1C(=O)N1C[C@@H](CN2CCCCCC2)[C@@H](CO)C1 | -2.218
53 | CNS(=O)(=O)c1ccc(CN2CCN3CCNC(=O)C3C2)cc1 (configuration not stated) | -0.7065
54 | Cc1cc(C)n(Cc2ccc(-c3noc(C(=O)NCCCO)n3)cc2)n1 | 113.7
55 | COc1ccc2cc(C3CN(C(=O)CN4CCCC4)CCO3)ccc2c1 (configuration not stated) | 0.8606
56 | COCCN1C[C@H]2CN(C(=O)NC(C)C)CCN2C1=O | -4.801
57 | CC(O)CCn1ccc2[nH]c(=O)c(C#N)cc2c1=O (configuration not stated) | -44.58
58 | O=C(NCc1ccc2c(c1)OCO2)N1CCCC2(C1)OCCO2 | 2.082
59 | CCC(Nc1cccc(OC)c1)C(=O)N(CCO)Cc1nccs1 (configuration not stated) | -9.396
60 | CS(=O)(=O)N1CC[C@H]2OCC[C@@]2(C(=O)NCCc2ccccn2)C1.O=C(O)C(F)(F)F | 88.95
61 | CN1C(=O)CC[C@]12CC[C@@H](NC(=O)NCc1cccnc1)CC2.O=C(O)C(F)(F)F | 120.2
62 | CCC(NC(=O)c1ccco1)c1nc(C(F)(F)F)cs1 (configuration not stated) | -6.981
63 | Cc1ccc(CN2CCCC3(COCCN(Cc4c[nH]nn4)C3)C2)o1.O=C(O)C(F)(F)F.O=C(O)C(F)(F)F (configuration not stated) | -14.33
64 | CC(C)c1noc(CN(C)C(=O)C2COc3ccccc3C2)n1 (configuration not stated) | -21.45
65 | CN1C2(CCN(Cc3ccc(F)cc3)C2)c2ccccc2S1(=O)=O (configuration not stated) | 8.528
66 | CCOCn1cc(NC(=O)C2CCN(S(C)(=O)=O)CC2)cn1 | 105.1
67 | CN1CCC(Oc2ccc(-n3ccnc3-c3nccn3C)cc2)CC1 | 110.4
68 | CC(C)c1nccn1C(C)C(=O)N1CCN(S(C)(=O)=O)CC1 (configuration not stated) | 15.78
69 | CCn1ncc(CN2CCC(O)(Cn3ccc4ncccc43)CC2)c1C | 101.2
70 | Cc1cccc(CN2CCCC2(C(N)=O)c2cnccn2)n1 (configuration not stated) | 94
71 | CC(C)c1nc2n(n1)CC(NCc1nnc(-c3ccco3)o1)CC2 (configuration not stated) | -6.468
72 | CN(CCCNc1cc(N2CCCC2CO)ncn1)S(C)(=O)=O (configuration not stated) | -14.7
